From PubChem BioAssay (Tox21)
Values without a mark were called inactive. Inconclusive results are not listed. Where a call stands in place of a potency, no number is given. Calls of active or inactive are those of the source. Unless noted, calls follow the shape of the dose curve; as a rule, active = well fitted curve in the direction sought with a large enough effect in the repeat runs; inconclusive = weak or mixed curves; inactive = no such curve, though single readings can be large; an effect the other way counts as inactive or inconclusive.

How the values were obtained:
[1] = qHTS assay to test for compound auto fluorescence at 535 nm (green) in HEK293 cells (AID 720680)
[2] = qHTS assay to test for compound auto fluorescence at 460 nm (blue) in HEK293 cell free culture (AID 720681)
Summary of the method: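 Blue fluorescence (Ex 405/Em 460 nm, triamterene-equivalent) was read immediately after pin transfer of compound or DMSO into medium (DMEM, 10% FBS) without cells.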

[3] = qHTS assay to test for compound auto fluorescence at 535 nm (green) in HEK293 cell free culture (AID 720682)
Summary of the method: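 Cell-free medium (DMEM, 10% FBS) receives compound or DMSO by pintool. Plate read directly at Ex 485/Em 535 nm. Signal converted to fluorescein equivalency.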

[4] = qHTS assay to test for compound auto fluorescence at 590 nm (red) in HEK293 cell free culture (AID 720683)
Summary of the method: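 Red-channel autofluorescence of compounds in culture medium (DMEM, 10% FBS), no cells, measured at 540/590 nm. Rose Bengal sodium is the reference fluorophore for equivalence.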

[5] = qHTS assay to test for compound auto fluorescence at 590 nm (red) in HepG2 cell free culture (AID 720684)
Summary of the method: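 No cells present: MEM + 10% FBS only. Compound pinned in, red label read (540/590 nm). Activity = fluorescence equivalent to Rose Bengal sodium.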

[6] = qHTS assay to test for compound auto fluorescence at 460 nm (blue) in HepG2 cell free culture (AID 720685)
Summary of the method: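 Cell-free plates of MEM plus 10% FBS received 23 nL compound or DMSO vehicle; blue-channel (405/460 nm) intensity scored against triamterene as reference fluorophore.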

[7] = qHTS assay to test for compound auto fluorescence at 535 nm (green) in HepG2 cell free culture (AID 720686)
[8] = qHTS assay to test for compound auto fluorescence at 460 nm (blue) in HepG2 cells (AID 720687)
Summary of the method: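 Blue-channel autofluorescence (Ex/Em 405/460 nm, triamterene-equivalent) was measured after 1 hr compound exposure at 37 C, 5% CO2. Cells were HepG2, plated overnight at 37 C in MEM plus 10% FBS.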

[9] = target: Glucocorticoid receptor (Homo sapiens) (UniProt P04150); experiment: qHTS assay to identify small molecule agonists of the glucocorticoid receptor (GR) signaling pathway (AID 720691; active = well fitted activation curve with a large enough effect in the signal ratio in the repeat runs, not every such curve was filed as active; the % refers to the signal ratio)
Summary of the method: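 Cells: GR-bla HeLa, endogenous GR with stably integrated GRE-beta-lactamase reporter. Treatment 18 h, 37 C, compounds delivered in DMSO. Detection via LiveBLAzer B/G FRET substrate, 2 h RT, fluorescence intensity.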

[10] = target: Glucocorticoid receptor (Homo sapiens) (UniProt P04150); experiment: qHTS assay to identify small molecule antagonists of the glucocorticoid receptor (GR) signaling pathway (AID 720692; active = well fitted inhibition curve with a large enough effect in the signal ratio in the repeat runs, not every such curve was filed as active; the % refers to the signal ratio)
Summary of the method: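 Quantitative HTS in antagonist format: HeLa cells expressing endogenous GR and a stably integrated GRE-bla reporter, stimulated with 5 nM dexamethasone (final) alongside test compounds for 18 h.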

[11] = qHTS assay to identify small molecule antagonists of the glucocorticoid receptor (GR) signaling pathway - cell viability counter screen (AID 720693); also: nearly all actives have a fitted effect of over 55% in size
[12] = qHTS assay for identifying genotoxic compounds that show differential cytotoxicity against isogenic chicken DT40 cell lines with known DNA damage response pathways - wild type cell line (AID 743012); also: nearly all actives have a fitted effect of over 60% in size; also: potency is read from the fitted curve at half-maximal effect
Summary of the method: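 Luminescent ATP viability signal (CellTiter-Glo, 30 min RT) recorded after wild type DT40 cells were incubated with compounds for 40 h at 37 C/5% CO2.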

[13] = qHTS assay for identifying genotoxic compounds that show differential cytotoxicity against isogenic chicken DT40 cell lines with known DNA damage response pathways - Rev3 mutant cell line (AID 743014); also: nearly all actives have a fitted effect of over 55% in size; also: potency is read from the fitted curve at half-maximal effect
[14] = qHTS assay for identifying genotoxic compounds that show differential cytotoxicity against isogenic chicken DT40 cell lines with known DNA damage response pathways - Rad54/Ku70 mutant cell line (AID 743015); also: nearly all actives have a fitted effect of over 60% in size; also: potency is read from the fitted curve at half-maximal effect
[15] = qHTS assay to identify small molecule antagonists of the androgen receptor (AR) signaling pathway - cell viability counter screen (AID 743033; also: nearly all actives have a fitted effect of over 45% in size; also: potency is read from the fitted curve at half-maximal effect)
[16] = qHTS assay to identify small molecule antagonists of the androgen receptor (AR) signaling pathway using the MDA cell line - cell viability counter screen (AID 743041; also: nearly all actives have a fitted effect of over 45% in size)
Summary of the method: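 Using the breast carcinoma line MDA-kb2 AR-luc, test chemicals were co-incubated with R1881 for 16 h; CellTiter-Fluor reagent, added at 15.5 h, provided a fluorescence measure of live cells.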

[17] = target: Androgen receptor (Homo sapiens) (UniProt P10275); experiment: qHTS assay to identify small molecule antagonists of the androgen receptor (AR) signaling pathway (AID 743035; active = well fitted inhibition curve with a large enough effect in the signal ratio in the repeat runs, not every such curve was filed as active; the % refers to the signal ratio; also: potency is read from the fitted curve at half-maximal effect)
Summary of the method: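 Quantitative HTS of the Tox21 10K library used HEK293 AR-UAS-bla cells stimulated with R1881 alongside compound for 16 h at 37C, followed by beta-lactamase FRET detection (LiveBLAzer B/G, 2 h, RT).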

[18] = target: Androgen receptor (Homo sapiens) (UniProt P10275); experiment: qHTS assay to identify small molecule agonists of the androgen receptor (AR) signaling pathway (AID 743036; active = well fitted activation curve with a large enough effect in the signal ratio in the repeat runs, with a control signal flat, not every such curve was filed as active; the % refers to the signal ratio)
Summary of the method: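 AR-bla HEK293 cells, 2,000/well; 4 h preincubation 37C/5% CO2; compound (DMSO) 16 h at 37C; LiveBLAzer B/G FRET substrate 2 h RT; fluorescence intensity read-out.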

[19] = target: Androgen receptor (Homo sapiens) (UniProt P10275); experiment: qHTS assay to identify small molecule agonists of the androgen receptor (AR) signaling pathway using the MDA cell line (AID 743040; also: nearly all actives have a fitted effect of over 20% in size)
Summary of the method: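 Stable MMTV-luciferase reporter in MDA-kb2 cells; note the promoter carries GR as well as AR response elements. 16 h compound treatment, 37C, 0% CO2; ONE-Glo luminescence endpoint.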

[20] = target: Androgen receptor (Homo sapiens) (UniProt P10275); experiment: qHTS assay to identify small molecule antagonists of the androgen receptor (AR) signaling pathway using the MDA cell line (AID 743042; also: nearly all actives have a fitted effect of over 55% in size; also: potency is read from the fitted curve at half-maximal effect)
Summary of the method: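 Antagonist mode: compounds plus R1881 agonist added to MDA-kb2 AR-luc cells, incubated 16 h at 37C. Luciferase reporter luminescence quantified, with multiplexed CellTiter-Fluor readout for cell viability.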

Sequence of Androgen receptor (Homo sapiens) (P10275 whole entry, looked up): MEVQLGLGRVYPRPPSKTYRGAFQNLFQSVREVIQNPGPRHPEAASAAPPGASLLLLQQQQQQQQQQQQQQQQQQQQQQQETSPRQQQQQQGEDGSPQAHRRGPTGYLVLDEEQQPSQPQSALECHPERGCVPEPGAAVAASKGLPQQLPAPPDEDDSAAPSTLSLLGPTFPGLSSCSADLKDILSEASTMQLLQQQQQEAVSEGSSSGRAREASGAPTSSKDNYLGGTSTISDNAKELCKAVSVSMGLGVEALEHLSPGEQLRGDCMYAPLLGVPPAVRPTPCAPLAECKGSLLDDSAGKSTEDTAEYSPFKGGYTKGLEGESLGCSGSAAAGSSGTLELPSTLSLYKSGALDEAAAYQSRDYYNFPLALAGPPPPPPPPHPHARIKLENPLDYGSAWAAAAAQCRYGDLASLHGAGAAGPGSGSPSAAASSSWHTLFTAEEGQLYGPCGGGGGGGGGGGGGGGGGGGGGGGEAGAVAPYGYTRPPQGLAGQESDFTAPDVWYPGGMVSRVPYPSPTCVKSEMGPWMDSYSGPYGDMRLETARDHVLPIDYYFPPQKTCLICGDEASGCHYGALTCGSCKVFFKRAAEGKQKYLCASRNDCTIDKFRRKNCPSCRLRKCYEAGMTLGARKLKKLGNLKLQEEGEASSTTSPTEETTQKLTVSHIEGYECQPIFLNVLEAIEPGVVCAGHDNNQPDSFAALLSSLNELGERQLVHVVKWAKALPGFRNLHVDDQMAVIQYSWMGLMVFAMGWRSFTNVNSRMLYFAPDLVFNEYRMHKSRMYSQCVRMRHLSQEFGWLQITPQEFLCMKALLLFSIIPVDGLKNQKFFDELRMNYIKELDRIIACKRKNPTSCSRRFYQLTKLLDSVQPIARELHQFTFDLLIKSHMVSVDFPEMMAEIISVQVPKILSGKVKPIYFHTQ
Sequence of Glucocorticoid receptor (Homo sapiens) (P04150 whole entry, looked up): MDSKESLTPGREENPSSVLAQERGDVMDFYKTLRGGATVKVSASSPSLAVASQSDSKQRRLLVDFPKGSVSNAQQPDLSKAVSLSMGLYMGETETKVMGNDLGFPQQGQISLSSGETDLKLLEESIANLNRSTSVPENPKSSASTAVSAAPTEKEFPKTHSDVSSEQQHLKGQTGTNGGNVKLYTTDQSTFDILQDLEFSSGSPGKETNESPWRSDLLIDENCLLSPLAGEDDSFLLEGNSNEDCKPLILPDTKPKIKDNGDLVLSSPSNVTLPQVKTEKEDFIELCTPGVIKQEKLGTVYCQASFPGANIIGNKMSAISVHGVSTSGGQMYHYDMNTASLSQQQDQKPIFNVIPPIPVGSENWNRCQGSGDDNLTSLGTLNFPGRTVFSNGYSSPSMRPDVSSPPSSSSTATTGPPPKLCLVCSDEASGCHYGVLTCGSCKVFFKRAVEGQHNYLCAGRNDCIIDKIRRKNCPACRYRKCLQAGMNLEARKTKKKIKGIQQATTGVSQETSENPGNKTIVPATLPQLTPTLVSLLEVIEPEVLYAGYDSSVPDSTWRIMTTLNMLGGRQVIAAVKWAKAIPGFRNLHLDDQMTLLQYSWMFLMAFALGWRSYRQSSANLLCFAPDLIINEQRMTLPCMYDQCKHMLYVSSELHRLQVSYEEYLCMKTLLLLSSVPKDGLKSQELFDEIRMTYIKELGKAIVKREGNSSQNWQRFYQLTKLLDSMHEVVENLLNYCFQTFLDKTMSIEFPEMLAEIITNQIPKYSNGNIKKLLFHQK

SMILES | outcome [1] | Potency [2] | outcome [3] | outcome [4] | outcome [5] | Potency [6] | outcome [7] | Potency [8] | Potency [9] | Potency [10] | Potency [11] | Potency [12] | Potency [13] | Potency [14] | Potency [15] | Potency [16] | Potency [17] | outcome [18] | outcome [19] | Potency [20]
Cc1ccco1 | inactive | inactive | inactive | inactive | inactive | inactive | inactive | inactive | inactive | inactive | inactive | inactive | inactive | inactive | inactive | inactive | – | – | – | –
CCC=CC#N | inactive | inactive | inactive | inactive | inactive | inactive | inactive | inactive | inactive | inactive | inactive | inactive | inactive | inactive | inactive | inactive | – | – | – | –
C=CC(C)(CCC=C(C)C)OC(=O)CC(C)C (stereo unspecified) | inactive | inactive | inactive | inactive | inactive | inactive | inactive | inactive | inactive | inactive | inactive | inactive | inactive | – | inactive | inactive | – | – | – | –
CC/C=C1/OC(=O)c2ccccc21 | inactive | inactive | inactive | inactive | inactive | inactive | inactive | inactive | inactive | inactive | inactive | inactive | – | inactive | inactive | inactive | inactive | inactive | inactive | inactive
NCCNCCO | inactive | inactive | inactive | inactive | inactive | inactive | inactive | inactive | inactive | inactive | inactive | inactive | inactive | inactive | inactive | inactive | – | – | – | –
CC(CO)CO | inactive | inactive | inactive | inactive | inactive | inactive | inactive | inactive | inactive | inactive | inactive | inactive | inactive | – | inactive | inactive | – | – | – | –
Nc1cccc2c1CN(C1CCC(=O)NC1=O)C2=O (stereo unspecified) | inactive | inactive | inactive | inactive | inactive | inactive | inactive | inactive | inactive | inactive | inactive | inactive | inactive | inactive | inactive | inactive | – | – | – | –
Oc1ccc(Cl)c2cccnc12 | inactive | inactive | inactive | inactive | inactive | inactive | inactive | inactive | inactive | inactive | inactive | 2.98 µM (active) | 4.22 µM (active) | 6.68 µM (active) | 13.4 µM (active) | – | 19 µM (active) | inactive | inactive | 9.44 µM (active)
O=C(OC(=O)c1ccccc1)c1ccccc1 | inactive | inactive | inactive | inactive | inactive | inactive | inactive | inactive | inactive | inactive | inactive | inactive | inactive | inactive | inactive | – | inactive | – | inactive | inactive
NNC(=O)CP(=O)(c1ccccc1)c1ccccc1 | inactive | inactive | inactive | inactive | inactive | inactive | inactive | inactive | inactive | inactive | inactive | inactive | inactive | inactive | inactive | – | – | – | – | –
CCC(OCCCOC)OC(C)=O (stereo unspecified) | inactive | inactive | inactive | inactive | inactive | inactive | inactive | inactive | inactive | inactive | inactive | inactive | inactive | – | inactive | inactive | – | – | – | –
CCCCCCC(C)(C)C(=O)O | inactive | inactive | inactive | inactive | inactive | inactive | inactive | inactive | inactive | inactive | inactive | inactive | inactive | inactive | inactive | inactive | – | inactive | inactive | inactive
CC(=O)OCC[N+](C)(C)C | inactive | inactive | inactive | inactive | inactive | inactive | inactive | inactive | inactive | inactive | inactive | inactive | inactive | inactive | inactive | inactive | – | – | – | –
c1csc(SSc2cccs2)c1 | inactive | inactive | inactive | inactive | inactive | inactive | inactive | inactive | inactive | inactive | inactive | 12.2 µM (active) | 6.86 µM (active) | – | 38.9 µM (active) | inactive | – | – | – | –
CC(C)(C)C(=O)C(=O)O | inactive | inactive | inactive | inactive | inactive | inactive | inactive | inactive | inactive | inactive | inactive | inactive | inactive | inactive | inactive | inactive | – | – | – | –
